Results taken from ChEMBL document CHEMBL3988442, “University of Dundee, Small-Polar-MMV Screening Library” (2021).
About 13,000 (27%) of roughly 48,000 compounds showed an effect of 50% or more. The list shows a part of the results.

Each molecule was assayed on Wolbachia pipientis (assay: Anti-Wolbachia Cell-Based Screen). Settings: 5 µM.
Assay type: functional
Set-up: scale not given: in the data most compounds retested in dose-response had high values

Row | SMILES | Percent Effect
1 | CC(C)CNC(=O)N1CCC2(CCCO2)C1 (stereo unspecified) | 14.05%
2 | CN1CCC(Oc2ccc(NC(=O)c3cccc(Cl)c3)cc2)CC1 | -9.86%
3 | CCSc1ncc(-c2nccn2CCN(C)C)cn1 | -18.01%
4 | CN1CCN(c2ncnc3c2CCN(C(=O)c2cccn2C)CC3)CC1 | 1.463%
5 | O=C1CO[C@H](c2ccc(NS(=O)(=O)c3ccccc3)cc2)[C@@H](CO)N1 | -4.896%
6 | CC(=O)Nc1nc(SCc2ccc3c(c2)OCO3)ns1 | 70.31%
7 | O=C(NCc1cn2c(n1)CN(Cc1cccc(F)c1)CC2)C1CCC1.O=C(O)C(F)(F)F | -4.288%
8 | O=C(O)C(F)(F)F.O=C(O)C(F)(F)F.c1cncc(C2COC3(CCN(Cc4nccs4)CC3)C2)c1 (stereo unspecified) | 106.4%
9 | CNc1ccc(CC2CCCN(C(=O)c3cccc(C)n3)C2)nn1 (stereo unspecified) | 125.2%
10 | CCC1CN(C(=O)c2ccccc2N2CCOCC2)CCN1C(C)C (stereo unspecified) | 8.112%
11 | COc1ccc(OCc2nc(C(=O)N3CCC(NC(C)=O)C3)co2)cc1 (stereo unspecified) | 5.881%
12 | CC(Oc1cccc(Cl)c1)C(=O)Nc1cnn(CC(=O)NC2CC2)c1 (stereo unspecified) | 3.95%
13 | CNS(=O)(=O)c1csc(C(=O)N(C)Cc2sccc2C)c1 | 1.133%
14 | O=C(O)C(F)(F)F.O=C(c1cocn1)N1CCC2(CC1)CC(Oc1ccccn1)CO2 (stereo unspecified) | 3.532%
15 | CCc1cc(N(C)Cc2[nH]nc3c2CCC3)nc(N2CCOCC2)n1 | 17.45%
16 | Cc1cc(F)ccc1OC1(C(=O)O)CCN(Cc2cccnc2)CC1 | 3.989%
17 | NC(=O)CS(=O)(=O)Cc1ccc(F)cc1 | 3.461%
18 | CN1C(=O)C(c2ccccc2)CC12CCN(CCOCCO)CC2 (stereo unspecified) | 13.34%
19 | O=C(c1cnc(-c2ncccn2)s1)N1CCCC1Cn1cccn1 (stereo unspecified) | 93.22%
20 | O=C(NCCCc1nnc2ccccn12)c1ccccc1C1CCNC1 (stereo unspecified) | 3.583%
21 | CC(C)c1ncc(CN2C[C@@H](CN3CCCN(C)CC3)[C@@H](CO)C2)cn1 | -6.838%
22 | Cc1cc(-c2cnc(NCc3ccccn3)nc2C(C)C)on1 | 93.57%
23 | CNCCN1C(=O)CC[C@H]2CN(c3cnc4ccccc4n3)CC[C@H]21 | -7.782%
24 | CC(C)=CCN1C[C@H]2CC[C@@H]1CN(C(=O)Cn1c(C)cc(C)nc1=O)C2 | -7.163%

Row | SMILES | Percent Effect
25 | CCN(CC)C(=O)c1cc(-c2cccc(Cl)c2)no1 | -14.84%
26 | Cc1noc(C)c1NS(=O)(=O)c1cc(C(=O)O)cc(Cl)c1Cl | 3.53%
27 | CS(=O)(=O)Cc1cc(Cl)c2c(c1)OCCCO2 | 18.55%
28 | COc1ccc(-c2nc(CNCCn3cccn3)cs2)cc1 | 30.25%
29 | O=C(C1CC1)N1CCC2(CC1)CNCc1ccccc12 | 1.154%
30 | Cc1csc(N2CCN(C(=O)c3cc(C4CC4)[nH]n3)CC2)n1 | -15.84%
31 | COc1ccc(CCNc2cc(-c3nc(C)no3)ccn2)cc1OC | -4.716%
32 | c1ccc(-c2nc3c(c(NCc4n[nH]c5c4CCC5)n2)CCNC3)cc1 | -30.21%
33 | Cc1cccc(C2(O)CCN(C(=O)c3ccccn3)CC2)c1C | 8.443%
34 | CCOCCCNc1ncc(-c2onc(C)c2C)c(-c2ccco2)n1 | 100.1%
35 | COCC(=O)NCCc1ccc(Cl)s1 | -5.141%
36 | Cc1ccc(C)c(C(O)Cn2cc(Cl)c(=O)[nH]c2=O)c1 (stereo unspecified) | 3.012%
37 | CC(C)Cc1noc(CN2CCN(C(=O)c3cccc(F)c3)CC2)n1 | 1.261%
38 | CCc1nnc2n1CCN(C(=O)c1cc3cc(C)ccc3[nH]1)C2 | 89.42%
39 | COc1ccc(C(C)N2CCN(Cc3nccn3C)CC2)cc1Cl (stereo unspecified) | -0.7599%
40 | CCNc1ncc(C(=O)N2CCc3c(nc(C)nc3N(C)C)C2)cn1 | 95.13%
41 | Cn1ccc(CN2CCC(COC3CCCC3)CC2)cc1=O | 0.749%
42 | NC(=O)c1cccc(OCC(=O)N2CCCC(n3cccn3)C2)c1 (stereo unspecified) | -3.677%
43 | OCC1CCCN1c1cc(NCc2ccc(Cl)s2)ncn1 (stereo unspecified) | 16.81%
44 | Cc1[nH]/c(=N\C(=O)c2csc(NCC(C)C)n2)sc1C | 1.657%
45 | CNCC(=O)N[C@H]1CN(c2nc(C)c3c(n2)CCCC3)C[C@@H]1C1CC1 | -22.84%
46 | Cc1cc(CSc2nc(=O)ccn2C(C)C)no1 | -4.933%
47 | CC(C)c1nc(S(=O)(=O)N2CCSc3ccccc32)c[nH]1 | -4.998%
48 | CN(C)c1cccc(C(=O)N2CCn3c(nnc3-c3ccccc3)C2)c1 | 0.7654%

Row | SMILES | Percent Effect
49 | O=C(N1CCOCC1)N1CCN(c2ccc(Cl)nn2)C(=O)C1 | 98.36%
50 | CC(C)C(Sc1nnnn1-c1ccccc1)C(=O)NCc1cccnc1 (stereo unspecified) | -6.711%
51 | Cc1cc(C)n(NC(=O)c2ccccc2F)c(=O)c1 | 67.62%
52 | CCn1nc(C)cc1C(=O)N1C[C@@H]2C[C@@H](C)O[C@@H]2C1.O=C(O)C(F)(F)F | 99.49%
53 | Cc1noc(C)c1CCc1nc(C2CCOC2)no1 (stereo unspecified) | 100.6%
54 | Cc1ccc(CN(C)C(=O)NCC(C)(C)CCS(C)(=O)=O)s1 | -3.781%
55 | CCOc1ccccc1C1=CCN(C(=O)C2CCN(C)C(=O)C2)CC1 (stereo unspecified) | 103.5%
56 | CSc1ccc(CNC(c2ccccc2)c2nccn2C)cc1 (stereo unspecified) | -1.677%
57 | CCOc1ccc(Cl)c(C(=O)N(C)C)n1 | -5.446%
58 | Cn1ccc(C(=O)N2CCCCC23CC(=O)N(Cc2ccccc2)C3)n1 (stereo unspecified) | -1.004%
59 | Cc1nc(Cc2ccc(F)cc2)cc(C2COCCN2)n1.Cl (stereo unspecified) | 104.2%
60 | O=C(NCC1CC1)c1cc2c(s1)CCN2C(=O)c1ccc(F)cc1 | 95.26%
61 | COc1cccc(CN2CCCC2c2c(C)nn(C)c2C)c1 (stereo unspecified) | 0.6284%
62 | c1cc(C2CN(C3CCCCC3)C2)n[nH]1 | 79.34%
63 | CN1CCOC(CN(C(=O)CCc2ccco2)c2nccs2)C1 (stereo unspecified) | 89.12%
64 | O=C(O)c1ccccc1-n1cc(CN2CCOC(c3cc[nH]n3)C2)cn1 (stereo unspecified) | 92.78%
65 | CC(CNS(=O)(=O)c1cccc(Cl)c1)N1CCN(C)CC1 (stereo unspecified) | 3.313%
66 | O=C(NC[C@]1(O)CN(Cc2ccccc2F)C[C@H]1O)c1ccccn1 | -4.429%
67 | Cc1ncccc1CNC(CCO)C1CCCCC1 (stereo unspecified) | 3.816%
68 | Cc1ccc(CN2CCN(Cc3nccn3C)[C@H]3CS(=O)(=O)C[C@H]32)o1 | 91.25%
69 | CN1C(=O)C(c2ccccc2)CC12CCN(CCN1CCCC1=O)CC2 (stereo unspecified) | -2.19%
70 | Cc1ccc(S(=O)(=O)NC(=O)CCOCC(C)C)s1 | 14.43%
71 | CCC(CO)N(Cc1cccs1)C(=O)CSC (stereo unspecified) | -12.18%
